From PubChem BioAssay (Tox21)
Results filed as inconclusive are left out. Activity calls are given as the source filed them. Unless noted, calls come from the whole dose curve; as a rule, active = well fitted curve in the direction sought with a large enough effect in the repeat runs; inconclusive = weak or mixed curves; inactive = no such curve, though single readings can be large; an effect the other way counts as inactive or inconclusive.

How the values were obtained:
[1] = qHTS assay to identify small molecule antagonists of the estrogen related receptor (ERR) signaling pathway from Tox21 library - cell viability counter screen (AID 1224834); note: nearly all actives have a fitted effect of over 30% in size
How it was run: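 ERR reporter cells were plated 6 h before compound addition, then exposed to test compounds in DMSO for 17.5 h at 37 C. Viability was read as CellTiter-Fluor fluorescence after a 30-minute incubation at 37 C.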

[2] = molecular target: Luciferin 4-monooxygenase (Photinus pyralis) (UniProt P08659); assay: qHTS assay to identify small molecule inhibitors of firefly luciferase (AID 1224835); note: nearly all actives have a fitted effect of over 25% in size
How it was run: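 Inhibition of purified Photinus luciferase is measured by luminescence. Substrate levels (D-luciferin, ATP) sit at their KM values. Each compound is tested in a concentration series.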

[3] = qHTS assay to identify small molecule agonists of the constitutive androstane receptor (CAR) signaling pathway - cell viability counter screen (AID 1224836); note: nearly all actives have a fitted effect of over 45% in size
How it was run: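 Double-stable HepG2 hepatoma cells (hCAR plus CYP2B6-2.2kb) are treated for 23 h at 37 C with test compounds in 15-point concentration series. PK11195 at 0.75 uM final is co-added. Cell viability is quantified by CellTiter-Fluor.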

[4] = qHTS assay to identify small molecule antagonists of the constitutive androstane receptor (CAR) signaling pathway - cell viability counter screen (AID 1224837); note: nearly all actives have a fitted effect of over 45% in size
How it was run: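 HepG2 cells stably expressing hCAR and a CYP2B6-2.2kb reporter were plated and pre-incubated 4 hr at 37 C/5% CO2, then given compounds at 15 concentrations plus 50 nM CITCO (final). After 23 hr, viability was read by CellTiter-Fluor fluorescence.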

[5] = molecular target: Nuclear receptor subfamily 1 group I member 3 (Homo sapiens) (UniProt Q14994); assay: qHTS assay to identify small molecule antagonists of the constitutive androstane receptor (CAR) signaling pathway (AID 1224838); note: nearly all actives have a fitted effect of over 40% in size
How it was run: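 HepG2 cells stably co-transfected with hCAR and a CYP2B6-2.2kb luciferase reporter were seeded 4 h before compound addition at 15 concentrations. Cells were stimulated with 50 nM CITCO (final) for 24 h at 37 C; luciferase luminescence was then read.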

[6] = molecular target: Nuclear receptor subfamily 1 group I member 3 (Homo sapiens) (UniProt Q14994); assay: qHTS assay to identify small molecule agonists of the constitutive androstane receptor (CAR) signaling pathway (AID 1224839);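 note: HepG2 cells stably carrying human CAR and a CYP2B6 luciferase reporter; nearly all actives have a fitted effect of over 15% in size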
How it was run: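 Readout: firefly luciferase luminescence via ONE-Glo. System: HepG2 double-stable for hCAR and CYP2B6-2.2kb. Conditions: 15-point compound titration, PK11195 at 0.75 uM final, 24 h incubation.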

[7] = qHTS assay to identify small molecule antagonists of the estrogen related receptor signaling pathway with the pleiotropic PPARgamma coactivator (PGC) from Tox21 10K library - cell viability counter screen (AID 1224840; active = well fitted cell-killing curve with a large enough effect in the repeat runs, not every such curve was filed as active; note: nearly all actives have a fitted effect of over 40% in size)
How it was run: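 PGC/ERR cells were seeded at 2,000 cells/well and left 6 hours at 37 C/5% CO2 before pin-tool addition of compounds in DMSO. After 17.5 hours at 37 C, CellTiter-Fluor was added and fluorescence read 30 minutes later.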

[8] = qHTS assay to identify small molecule antagonists of the estrogen related receptor signaling pathway with the pleiotropic PPARgamma coactivator (PGC) from Tox21 10K library (AID 1224841; call rule not given here; note: actives are mostly falling curves and most rising ones were filed inactive; nearly all actives have a fitted effect of over 50% in size)
How it was run: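 PGC/ERR reporter cells were seeded at 2,000 cells/well and held 6 hours at 37 C/5% CO2 before pin-tool addition of compounds in DMSO. After 18 hours at 37 C, One-Glo was added and luminescence read after 30 minutes at room temperature.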

[9] = qHTS assay to identify small molecule agonists of the estrogen related receptor signaling pathway with the pleiotropic PPARgamma coactivator (PGC) from Tox21 10K library (AID 1224842); note: nearly all actives have a fitted effect of over 15% in size
How it was run: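 Luminescence from One-Glo (30 min, room temperature) measured after PGC/ERR cells had 18 h at 37 C with pinned compound (23 nL in DMSO). Cells had been seeded at 2,000 per well and pre-incubated 6 h.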

[10] = qHTS assay to identify small molecule agonists of the hypoxia (HIF-1) signaling pathway - cell viability counter screen (AID 1224844; calls by dose curve; note: nearly all actives have a fitted effect of over 50% in size)
How it was run: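 HRE-bla ME-180 cells in medium with 0.5% dialyzed FBS were preincubated 5 hrs at 37C, exposed to compounds for 17 hrs, then viability was read as CellTiter-Glo luminescence after 30 min at room temperature, in the reporter wells.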

[11] = qHTS assay to identify small molecule agonists of H2AX (AID 1224845; active = well fitted activation curve with a large enough effect in the signal ratio in the repeat runs, not every such curve was filed as active; the % refers to the signal ratio)
How it was run: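 Phospho-H2AX Ser139 measured by HTRF (ex 320 nm; em 665 and 620 nm) after 24 hr antibody incubation. Compounds, 15 concentrations, 0.76% DMSO, were applied to CHO-K1 cells for 3hr at 37C before lysis.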

[12] = qHTS assay to identify small molecule agonists of the hypoxia (HIF-1) signaling pathway (AID 1224846; active = well fitted activation curve with a large enough effect in the signal ratio in the repeat runs, not every such curve was filed as active; the % refers to the signal ratio)
How it was run: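 HRE-bla ME-180 cells (beta-lactamase reporter under hypoxia response element) were plated at 2,000 cells/well in medium with 0.5% dialyzed FBS, rested 5 hrs, then given compounds in DMSO for 17 hrs at 37C, 5% CO2. Reporter induction was read with CCF4-AM FRET substrate.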

[13] = qHTS assay to identify small molecule agonists of H2AX - cell viability counter screen (AID 1224847; calls by dose curve;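 note: wild-type CHO-K1 cells; top concentration of the series differs between compounds; nearly all actives have a fitted effect of over 30% in size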)
How it was run: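 For this counter screen, overnight-attached CHO-K1 cells received test compounds (15 concentrations, 0.76% DMSO final); 3 hr later at 37C, CellTiter-Glo reagent was added and luminescence recorded after 30 min at room temperature.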

[14] = qHTS assay to identify small molecule antagonists of the estrogen related receptor (ERR) signaling pathway from Tox21 library (AID 1224848); note: nearly all actives have a fitted effect of over 50% in size
How it was run: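 Antagonist-mode screen of the Tox21 10K library in an NTP-provided ERR reporter cell line; 18 h compound exposure at 37 C, luminescence measured with ONE-Glo.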

[15] = qHTS assay to identify small molecule agonists of the estrogen related receptor (ERR) signaling pathway from Tox21 library (AID 1224849; calls by dose curve; note: nearly all actives have a fitted effect of over 15% in size); details: ERR reporter cell line, ONE-Glo luciferase, 18 h; at 92.4 µM (top of the series) unless noted
How it was run: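 ERR reporter cell line (NTP) seeded, rested 6 h at 37 C/5% CO2, then pinned with Tox21 compounds in DMSO. After 18 h at 37 C, ONE-Glo luciferase luminescence was read following 30 min at room temperature.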

[16] = qHTS RealTime-Glo MT Cell Viability Assay in HepG2 cells - 24 hour (AID 1224867); note: nearly all actives have a fitted effect of over 50% in size
How it was run: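 qHTS, HepG2, 600 cells/well, RealTime-Glo (NanoLuc + prosubstrate) added with cells; 5 h preincubation; DMSO compound addition; 37 C; luminescence at 0/8/16/24/32/40 h.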

[17] = A CellTox Green Cytotoxicity Assay to monitor cytotoxicity in HEK293 cells - 0 hour (AID 1224869); note: nearly all actives have a fitted effect of over 50% in size
How it was run: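 HEK293 cells premixed with CellTox Green dye were seeded at 600 cells/well and left 5 h at 37 C/5% CO2 before pin transfer of 23 nL compound in DMSO. Fluorescence from dye bound to dead-cell DNA was read during 40 h treatment.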

[18] = molecular target: Thyrotropin receptor (Homo sapiens) (UniProt P16473); assay: qHTS assay to identify small molecule agonists of the thyroid stimulating hormone receptor (TSHR) signaling pathway (AID 1224843; calls by dose curve; note: nearly all actives have a fitted effect of over 45% in size)
How it was run: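 Screening of the Tox21 10K collection used HEK293 cells engineered with TSHR at 800 cells per well. After a 30-min room-temperature compound exposure, HTRF cAMP reagents were added and fluorescence recorded 1 h later.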

[19] = qHTS RealTime-Glo MT Cell Viability Assay in HEK293 cells - 32 hour (AID 1224868)
How it was run: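 Assay medium contained NanoLuc luciferase plus cell-permeant prosubstrate, added with HEK293 cells at 600 cells/well. After 5 h at 37 C/5% CO2 compounds were added; plates stayed at 37 C for 40 h with serial luminescence reads.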
% is set by controls: 0 for no effect and ±100 for the full control effect.

Luciferin 4-monooxygenase (Photinus pyralis), sequence (P08659 whole entry, looked up): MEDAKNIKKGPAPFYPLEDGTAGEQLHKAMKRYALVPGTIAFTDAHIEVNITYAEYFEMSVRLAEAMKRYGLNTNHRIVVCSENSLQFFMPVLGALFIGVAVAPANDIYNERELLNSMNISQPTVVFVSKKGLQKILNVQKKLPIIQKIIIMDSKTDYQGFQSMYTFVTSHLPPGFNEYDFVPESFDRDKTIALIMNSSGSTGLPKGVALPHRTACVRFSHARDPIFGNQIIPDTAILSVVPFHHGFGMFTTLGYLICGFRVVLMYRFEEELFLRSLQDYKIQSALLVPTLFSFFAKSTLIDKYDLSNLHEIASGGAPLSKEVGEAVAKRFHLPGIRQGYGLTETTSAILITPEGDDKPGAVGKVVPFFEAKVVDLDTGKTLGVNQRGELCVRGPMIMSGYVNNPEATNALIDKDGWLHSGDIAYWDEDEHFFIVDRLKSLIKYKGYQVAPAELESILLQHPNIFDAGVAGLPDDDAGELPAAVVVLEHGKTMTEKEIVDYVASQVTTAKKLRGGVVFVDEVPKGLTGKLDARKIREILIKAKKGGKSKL
Nuclear receptor subfamily 1 group I member 3 (Homo sapiens), sequence (Q14994 whole entry, looked up): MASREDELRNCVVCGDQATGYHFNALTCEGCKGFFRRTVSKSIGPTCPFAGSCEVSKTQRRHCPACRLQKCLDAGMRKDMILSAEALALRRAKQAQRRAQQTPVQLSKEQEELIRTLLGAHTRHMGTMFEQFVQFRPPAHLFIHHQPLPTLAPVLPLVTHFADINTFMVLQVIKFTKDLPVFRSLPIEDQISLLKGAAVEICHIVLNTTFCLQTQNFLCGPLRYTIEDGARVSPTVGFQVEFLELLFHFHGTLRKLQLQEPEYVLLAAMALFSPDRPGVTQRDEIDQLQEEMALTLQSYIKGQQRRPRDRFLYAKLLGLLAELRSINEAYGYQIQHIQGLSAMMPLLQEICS
Thyrotropin receptor (Homo sapiens), sequence (P16473 whole entry, looked up): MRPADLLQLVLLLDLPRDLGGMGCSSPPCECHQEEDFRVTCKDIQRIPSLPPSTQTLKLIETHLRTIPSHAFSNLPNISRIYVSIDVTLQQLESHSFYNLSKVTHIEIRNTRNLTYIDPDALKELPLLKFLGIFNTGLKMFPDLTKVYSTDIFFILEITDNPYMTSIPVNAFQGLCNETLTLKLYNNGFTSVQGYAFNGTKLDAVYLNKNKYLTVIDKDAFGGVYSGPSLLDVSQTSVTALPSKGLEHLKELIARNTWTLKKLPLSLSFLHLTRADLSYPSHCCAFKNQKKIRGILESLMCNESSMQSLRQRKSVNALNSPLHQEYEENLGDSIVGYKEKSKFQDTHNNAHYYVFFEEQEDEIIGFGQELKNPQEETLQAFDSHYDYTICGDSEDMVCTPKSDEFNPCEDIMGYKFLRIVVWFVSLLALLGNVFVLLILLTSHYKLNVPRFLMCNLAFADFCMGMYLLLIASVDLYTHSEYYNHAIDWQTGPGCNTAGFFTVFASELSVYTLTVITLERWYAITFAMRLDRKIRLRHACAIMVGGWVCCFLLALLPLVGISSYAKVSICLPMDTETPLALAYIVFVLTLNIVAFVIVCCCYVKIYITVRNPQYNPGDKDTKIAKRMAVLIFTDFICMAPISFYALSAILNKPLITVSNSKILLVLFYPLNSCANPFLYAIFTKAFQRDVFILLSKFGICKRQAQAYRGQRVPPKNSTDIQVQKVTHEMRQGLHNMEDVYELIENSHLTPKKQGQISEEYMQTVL

O=C1OC(=O)C2CCCCC12 (centres undefined)
inactive: Potency [1] | Potency [2] | Potency [3] | Potency [4] | Potency [5] | Potency [6] | Potency [7] | Potency [8] | outcome [9] | Potency [10] | outcome [11] | outcome [12] | Potency [13] | Potency [14] | activity change, positive = activation [15] -1.02% | Potency [16] | Potency [17]

CC1=CC(C)C(C=O)CC1 (centres undefined)
inactive: Potency [1] | Potency [2] | Potency [3] | Potency [4] | Potency [5] | Potency [6] | Potency [7] | Potency [8] | Potency [18] | Potency [10] | outcome [11] | outcome [12] | Potency [13] | Potency [14] | activity change, positive = activation [15] 0.053% | Potency [16] | Potency [19] | Potency [17]

NC(CSCC(=O)O)C(=O)O (centres undefined)
inactive: Potency [1] | Potency [2] | Potency [3] | Potency [4] | Potency [5] | Potency [6] | Potency [7] | Potency [8] | outcome [9] | Potency [10] | outcome [11] | outcome [12] | Potency [13] | Potency [14] | activity change, positive = activation [15] 5.41% [at 42.5 µM] | Potency [16] | Potency [17]

C/C=C(\C)C#N
inactive: Potency [1] | Potency [2] | Potency [3] | Potency [4] | Potency [5] | Potency [6] | Potency [7] | Potency [8] | Potency [18] | Potency [10] | outcome [11] | outcome [12] | Potency [13] | Potency [14] | activity change, positive = activation [15] 0.294% | Potency [16] | Potency [19] | Potency [17]

CC(C)(O)C#CC(C)(C)O
inactive: Potency [1] | Potency [2] | Potency [3] | Potency [4] | Potency [5] | Potency [6] | Potency [7] | Potency [8] | outcome [9] | Potency [18] | Potency [10] | outcome [12] | Potency [13] | activity change, positive = activation [15] 4.8% | Potency [16] | Potency [19] | Potency [17]

CCCCCCOC(=O)CCCCC(=O)OCCCCCC
inactive: Potency [1] | Potency [2] | Potency [3] | Potency [4] | Potency [5] | Potency [6] | Potency [7] | Potency [8] | outcome [9] | Potency [10] | outcome [11] | outcome [12] | Potency [13] | Potency [14] | activity change, positive = activation [15] 5.81% | Potency [16] | Potency [19] | Potency [17]

O=C(O)c1ccccc1OP(=O)(O)O
inactive: Potency [1] | Potency [2] | Potency [3] | Potency [4] | Potency [5] | Potency [6] | Potency [7] | Potency [8] | outcome [9] | Potency [18] | Potency [10] | outcome [11] | Potency [13] | Potency [14] | Potency [16] | Potency [19] | Potency [17]

CCCCNC(=O)NCCCC
inactive: Potency [1] | Potency [2] | Potency [3] | Potency [4] | Potency [5] | Potency [6] | Potency [7] | Potency [8] | Potency [18] | Potency [10] | outcome [11] | outcome [12] | Potency [13] | Potency [14] | activity change, positive = activation [15] 12.5% | Potency [16] | Potency [19] | Potency [17]

CN1CCN(c2cc3c(cc2F)c(=O)c(C(=O)O)cn3-c2ccc(F)cc2)CC1
inactive: Potency [1] | Potency [2] | Potency [3] | Potency [4] | Potency [5] | Potency [6] | Potency [7] | Potency [8] | outcome [9] | Potency [10] | outcome [11] | outcome [12] | Potency [13] | Potency [14] | activity change, positive = activation [15] -10.8% [at 42.5 µM] | Potency [16] | Potency [17]

O=C(O)CNC(=O)c1ccc([N+](=O)[O-])cc1
inactive: Potency [1] | Potency [2] | Potency [3] | Potency [4] | Potency [5] | Potency [6] | Potency [7] | Potency [8] | outcome [9] | Potency [10] | outcome [11] | outcome [12] | Potency [13] | Potency [14] | activity change, positive = activation [15] 4.79% | Potency [16] | Potency [17]
